Compounds without any hit were thinned out: in the full panel of roughly 83,000, 20% have a hit.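 Single-dose data. Exposure time 48 hours. Values below 10 considered active.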 Values without a mark were called inactive. Active and inactive are the calls of the source.
test system: HL-60(TB) leukemia; assay: NCI-60 one-dose screen, 48 h (100 = growth as untreated, 0 = no growth, -100 = all killed); conditions: 10 µM unless noted

| SMILES | growth |
| --- | --- |
| c1cncc(CNc2ccccc2-c2nnc(Nc3ccc4c(c3)OCO4)o2)c1 | -22.5% (active) |
| CC1(C)CC[C@]2(C(=O)O)CC[C@]3(C)C(=CC[C@@H]4[C@@]5(C)C/C(=C/c6ccco6)C(=O)C(C)(C)[C@@H]5CC[C@]43C)[C@@H]2C1 | -16.4% [100 µM] (active) |
| CSc1nn(-c2ccccc2)c2ncnc(Oc3ccccc3)c12 | 109% |
| Cc1cc(N(CCNc2ccnc3cc(Cl)ccc23)Cc2ccc3c(c2)OCO3)nc(N2CCCC2)n1 | -61.9% (active) |
| O=C(O)c1cc(N=Nc2ccc(-c3ccc(N=Nc4c(S(=O)(=O)O)cc5ccc(Nc6ccccc6)cc5c4O)cc3)cc2)ccc1O | 98.9% |
| COc1cccc(-c2nc3sccn3c2-c2ccnc(NCCCNS(=O)(=O)c3ccc(Cl)cc3)c2)c1 | 27.4% |
| CC(C(C(=O)N1CCCCC1)N1CCCCC1)N1CCCCC1 (stereo not given) | 104% |
| CC(C)(C)c1cc(-n2c(-c3ccc(Cl)cc3)nc3cc(C(=O)Nc4ccc(Cl)cc4)ccc32)n[nH]1 | 51.3% |
| COC(=O)c1c2c(c(C)[n+]([O-])c1C)C(=O)C=C(NCc1cccc(Cl)c1)C2=O | -31.8% (active) |
| COC(=O)CC1=C(C)/C(=C/c2[nH]c(-c3ccc[nH]3)cc2OC)N=C1C | -29.2% (active) |
| Cc1ccc(N2C(=O)CCC2=O)cc1 | 104% |
| Cc1nnc2c3nnc(-c4ccc(Cl)cc4)n3c3ccccc3n12 | 101% |
| CC(C)(C)CC(C)(C)Nc1c(-c2c(O)c3ccccc3oc2=O)nc2c(Cl)cc(C(F)(F)F)cn12 | 90.9% |
| CC(O)/C=C/C=C/C(O)CC/C=C/C(=O)NCC(C)(C)O (stereo not given) | 81.1% |
| CCOC(=O)c1nc(Nc2ccc(C(C)=O)cc2)sc1C | 95.5% |
| CCc1ccccc1C(=O)N(CC)CC | 95.1% |
| COc1ccc(-c2nc(SCCC(C)C)nc(N/N=C\c3ccccc3O)c2C#N)cc1 | 83.6% |
| CNC(=O)c1cc(Oc2ccc3nc(Nc4cc(Cl)cc(Cl)c4)ccc3c2)ccn1 | 47.6% |
| COC1C(O)CC(OC2CC(OC3CC(O[C@@H]4C(=O)c5c(cc6cc(OC7CC(OC8CC(O)C(O)C(C)O8)C(O)C(C)O7)c(C)c(O)c6c5O)CC4[C@H](OC)C(=O)O)OC(C)C3O)OC(C)C2O)OC1C (stereo not given in full) | 60.5% |
| Cc1nc2cc(Nc3nc(Cl)nc(Nc4ccc(F)cc4)n3)ccc2n1Cc1ccccc1 | 53.2% |

| SMILES | growth |
| --- | --- |
| CC(C)=CCCC(C)c1ccc(C)c2c1OCN(CCCCCO)C2 (stereo not given) | 51.7% |
| C=CCn1c(C)nc2cc(Nc3nc(Cl)nc4ccccc34)ccc21 | 84.1% |
| COC(=O)C1CCc2sc3ncnc(Nc4cn[nH]c4C(=O)Nc4ccc(CN5CCN(C)CC5)cc4)c3c21 (stereo not given) | -28.8% (active) |
| COc1ccc(-c2ccc(-c3ccc(C(=N)N)cn3)s2)cc1 | -37.1% (active) |
| O=C(c1ccc(/C=C/c2n[nH]c3ccccc23)cc1)N1CCNCC1 | 31.7% |
| CNc1ccc(Nc2cccc(C)c2)c2c1C(=O)c1ccccc1C2=O | 80.6% |
| CC/C(=C\c1ccc(N(C)C)cc1)c1ccncc1 | 29.5% |
| COc1ccc(-c2cc(-c3ccc(Nc4nc(Nc5ccc(Cl)cc5)nc(Nc5ccc(Cl)cc5)n4)cc3)no2)cc1 | -43.5% (active) |
| O=c1c2cc(F)ccc2sc2c(NCCCN3CCCC3)nc3ccccc3c12 | 13.9% |
| CCNC(=S)n1nc(SC)c(C(=O)OCC)c1N | 100% |
| C#CC#CC#CC#CC#CC#CC#CC#CC[C@H]1OC[C@@H](COC(=O)O[C@@H](C(=O)O[C@H]2C[C@@]3(O)[C@@H](OC(=O)c4ccccc4)[C@@H]4[C@]5(OC(C)=O)CO[C@@H]5C[C@H](O)[C@@]4(C)C(=O)[C@H](OC(C)=O)C(=C2C)C3(C)C)[C@@H](NC(=O)c2ccccc2)c2ccccc2)O1 | 6.5% (active) |
| O=C(CSc1nc2c(n1Nc1ccccc1)-c1ccccc1SC2)Nc1nc(-c2ccc(Cl)cc2)cs1 | 104% |
| O=c1[nH]c2ccccc2cc1-c1nc2ccncc2[nH]1 | 25.9% |
| OC(CN1CCCC2CCCCC21)c1cc2ccccc2c2ccccc12 (stereo not given) | 84.9% |
| O=S(=O)(Oc1ccc(-c2ccc3sccc3c2)cc1)c1ccc(F)cc1 | 97.1% |
| C=C(C)[C@@H]1CC[C@]2(C(=O)N3CCN(C)CC3)CC[C@]3(C)[C@H](CC[C@@H]4[C@@]5(C)CCC(=O)C(C)(C)[C@@H]5CC[C@]43C)[C@@H]12 | 60.1% |
| NC(=O)c1cc(I)ccc1NC(=O)/C=C/c1ccccc1 | 0.952% (active) |
| CSc1ccc(-c2cc(-c3ccc(NC(=O)CCCN4CCCC4)cc3)nc(-c3ccc(NC(=O)CCCN4CCCC4)cc3)c2)cc1 | 60.8% |
| CC(C)NC(=O)N/C=C(\C#N)C(N)=O | 137% |
| O=C(NNC(=O)c1nc2cc(F)ccc2n2cccc12)c1cnccn1 | 17.8% |

Reference: PubChem BioAssay (NCI)
